Source: PubChem BioAssay (several laboratories)
HIV RNase H inh-1: blocks HIV-1 RNase H cleavage of RNA/DNA duplex; inhibition, % at 10 µM; actives 1.9% (n = 65,000); P04585; RT-RNase H RNA/DNA duplex cleavage, fluorescence; in the data active = inhibition above about 50%
RmlCD inh mix: mixture blocks RmlC and RmlD coupled enzyme activity; RmlC/RmlD coupled enzyme inhibition, 384-well mixture HTS; inhibition, % at 5.5 µM; actives 0.39% (n = 110,000); in the data active = inhibition above about 30%, passing the limit was not always enough; inconclusive = no clear call, values can overlap the other calls
HIV RNase H inh-2: confirmation of HIV-1 reverse transcriptase RNase H inhibitors; shares compounds with HIV RNase H inh-1; Recombinant RT RNase H, fluorescent RNA/DNA duplex cleavage; inhibition, % at 10 µM; actives 39% (n = 1,000); AID 651; in the data active = inhibition above about 48%; inconclusive = no clear call, values can overlap the other calls
* = called active by the depositor; ? = inconclusive; · = no result shown. This excerpt belongs to a sample that is enriched for hits.

SMILES | HIV RNase H inh-1 | RmlCD inh mix | HIV RNase H inh-2
O=c1/c(=C/c2ccccn2)sc2nc3ccccc3n12 | 60* | · | 79*
COc1ccc(-c2ccc(SCC(=O)N3CCCC3)nn2)cc1OC | 90* | 5 | 6
CCOc1cc2[nH]c(=O)n(CC3CCC(C(=O)NCCC(C)C)CC3)c(=O)c2cc1OCC (stereo not drawn) | 68* | · | ?
O=C(CSc1nnc(-c2ccco2)c(-c2ccco2)n1)Nc1ccccc1 | 87* | 9 | 37
Cn1cccc1/C=N/n1c(-c2ccc(Cl)cc2Cl)n[nH]c1=S | · | -16 | ·
CCCC(=O)Nc1cc(-c2cn3cccnc3n2)ccc1OC | -7 | 21 | ·
COc1ccccc1N1CCN(C/C(C)=C/c2ccccc2)CC1 | 22 | -10 | ·
COC(=O)c1ccc2c(=O)[nH]c(CN3c4ccccc4CC3C)nc2c1 (stereo not drawn) | 63* | -6 | 61*
COc1ccc(Cl)cc1N1Cc2ccccc2C1 | · | -20 | ·
Cc1ccc(/C=C/C2=Cc3c(sc(NC(=O)CSc4n[nH]c(N)n4)c3C#N)C(C)(C)C2)o1 | 96* | 22 | 67*
CCC1CCc2c(sc(N)c2C(N)=O)C1 (stereo not drawn) | · | 5 | ·
COc1ccc(C2CC(=O)C(C=NCCN3CCN(C(C)=O)CC3)=C(O)C2)cc1 (stereo not drawn) | · | 11 | ·
Cc1sc2nc(SCC(=O)NCc3ccco3)n(C)c(=O)c2c1C | -7 | -2 | ·
Cc1ccccc1N1C(=O)CC(Sc2nnc(-c3ccccc3)o2)C1=O (stereo not drawn) | 58* | 8 | 45
CCOC(=O)C(C(C)=O)c1c(Br)c(O)c(O)c2c(C(=O)c3ccc(C)cc3)coc12 (stereo not drawn) | 95* | 6 | 63*
COC(=O)CSc1nc2c(c(=O)n(C)c(=O)n2C)n1CCC(C)C | 74* | -8 | 24
O=C(Nc1ccc2nc(-c3ccc(Br)o3)[nH]c2c1)c1cccs1 | 71* | 0 | 2
COc1ccc2cc(CN(Cc3cccs3)Cc3nnnn3Cc3ccccc3)c(=O)[nH]c2c1 | · | 0 | ·
Cc1ccc(C(=O)NCCN2C3=NC[C@@H](Cc4ccccc4)N3C[C@H]2Cc2ccc(O)cc2)cc1Br | · | -1 | ·
CN(C)c1ccc2c(c1)N=C(c1ccco1)OP2(=S)N1CCOCC1 (stereo not drawn) | 89* | 7 | 68*
CCOP(=O)(CN(CC)CCNP(=O)(OCC)OCC)OCC | · | -2 | ·
CC1=C(C)NC(=S)SC1 | 55* | -13 | 5
CC(C)c1cc(-c2cc(C(=O)Nc3ccccc3)on2)nc(NC2CCCC2)n1 | · | 1 | ·
CCc1c(C)sc(NC(=O)c2cc(C)no2)c1C#N | 60* | -6 | 12
CCOC(=O)c1cnn(-c2nc(SC)nc3sc4c(c23)CCC4)c1N | 55* | 13 | ·
SMILES | HIV RNase H inh-1 | RmlCD inh mix | HIV RNase H inh-2
COc1ccccc1N1CCN(C(=O)c2nn(-c3ccccc3OC)c(=O)c3ccccc23)CC1 | -21 | 6 | ·
Cc1c(CCC(=O)O)c(=O)oc2cc3occ(-c4ccc(F)cc4)c3cc12 | -27 | -6 | ·
Cc1cc(C)n2nc(C(=O)NCc3ccccc3)nc2n1 | · | -7 | ·
COc1ccccc1-c1nnc2n1N=C(c1ccc(O)c(O)c1)CS2 | 94* | -12 | 58*
O=C1CC(N2CCN(Cc3ccccc3)CC2)C(=O)N1c1ccccc1 (stereo not drawn) | 13 | -7 | ·
Cc1oc2cc3c(C(=O)N4CCN(C)CC4)c(C)oc3cc2c1C(=O)N1CCN(C)CC1 | -10 | · | ·
Cc1cccc(CCNC(=O)C2CCC(=O)N2Cc2ccc(F)cc2)c1 (stereo not drawn) | · | 2 | ·
O=C(CSc1nc2c(c(C(F)(F)F)n1)CCc1ccccc1-2)NCc1ccc(F)cc1 | · | 20 | ·
Nc1c(C(=O)NCc2ccco2)sc2nc(N3CCOCC3)c3c(c12)CCCC3 | 54* | -48 | 3
CS(=O)(=O)N(CC(O)Cn1c2ccccc2c2ccccc21)c1ccccc1 (stereo not drawn) | -9 | -6 | ·
COc1ccccc1CCNC(=O)C1CCCO1 (stereo not drawn) | -9 | 6 | ·
CCOC(=O)c1ccc(N2CSC3=C(C#N)C(c4cccs4)CC(=O)N3C2)cc1 (stereo not drawn) | 35 | -12 | ·
COc1ccc(NCc2cc3ccccc3[nH]c2=O)cc1 | -6 | -6 | ·
CCOC(=O)c1c(NC(=O)CSc2nnc(-c3ccccc3C)n2C)sc(C(C)=O)c1C | 28 | -4 | ·
O=c1c2ccccc2sn1-c1ccccc1 | · | 8 | ·
CC(C)c1ccc(C(O)c2cnc(C(C)C)n2C)cc1 (stereo not drawn) | -2 | -10 | ·
CCc1ccccc1NC(=O)CSC1=C(C#N)C(c2ccc3c(c2)OCO3)C2=C(CCCC2=O)N1 (stereo not drawn) | 8 | 11 | ·
On1c(-c2ccccc2)nc2ccc(Cl)cc21 | · | -2 | ·
O=C(Nc1ccc2c(c1)OCO2)c1ccncc1 | 1 | 4 | ·
O=C(NN1C(=O)C2C(C1=O)C1C=CC2C12CC2)c1ccncc1 (stereo not drawn) | · | 2 | ·
CCOC(=O)c1[nH]c(C)c(/C(O)=C2\C(=O)C(=O)N(CCN(C)C)C2c2ccncc2)c1C (stereo not drawn) | 2 | 9 | ·
C/C(N)=C(/C#N)C(=O)CSc1nnc(Nc2cccc(C)c2C)s1 | 0 | -7 | ·
CCOc1ccc(C2C(C#N)=C(N)SC(N)=C2C#N)cc1OCC | 38 | 8 | ·
CCCCOC(=O)CSc1nc(N)c(C#N)c(-c2ccc(OCC)cc2)c1C#N | -10 | -7 | ·
O=C(Nc1ccccc1F)c1ccc(Br)o1 | · | 16 | ·
SMILES | HIV RNase H inh-1 | RmlCD inh mix | HIV RNase H inh-2
O=C(NCc1ccco1)c1csc2c1CCCCC2 | -7 | -10 | ·
CCc1ccc(OCC(=O)Nc2ccc(-c3nc4ccccc4o3)c(O)c2)cc1 | 68* | -195 | ?
COc1ccc(N2CCN(Cc3cc(=O)oc4cc(C)c(Cl)c(C)c34)CC2)cc1 | 72* | -15 | 68*
N#Cc1cc2c(nc1SCC(=O)Nc1sc3c(c1C#N)CCC3)CCCC2 | · | 4 | ·
Cc1cc(N2CCN(c3nnnn3-c3ccccc3)CC2)n2ncnc2n1 | -4 | 4 | ·
COCCNC(=O)c1c(N)n(CCC(C)C)c2nc3ccccc3nc12 | · | -153 | ·
Cc1sc(NC(=O)C2CCCO2)c(C(N)=O)c1C (stereo not drawn) | · | -9 | ·
Cc1cccc(OCC(=O)Nc2ccc(N3CCN(S(C)(=O)=O)CC3)cc2)c1C | 6 | 14 | ·
CCC(CC)c1nnc(NC(=O)c2c(-c3ccccc3)noc2C)s1 | 84* | -12 | 28
COc1ccc(NC(=O)CSc2nnc(CNc3ccc(F)cc3)o2)c(OC)c1 | 1 | -3 | ·
Cc1cc(C)nc(Sc2ccc3nnnn3n2)n1 | -4 | -4 | ·
CCc1ccccc1N1CSC2=C(C#N)C(c3cc(OC)c(OC)cc3OC)CC(=O)N2C1 (stereo not drawn) | 79* | 11 | 63*
O=C(O)Cn1cc(C(=O)C2CC2)c2ccccc21 | -3 | -4 | ·
COc1ccc(N=c2oc3c(OC)cccc3cc2C(=O)NCc2ccco2)cc1OC | -4 | 7 | ·
O=C1CC(N2CCC(C(=O)N3CCCCC3)CC2)C(=O)N1 (stereo not drawn) | 21 | -11 | ·
Clc1ccc(Oc2ncnc3oc(-c4ccccc4)cc23)cc1 | · | -4 | ·
CC(=O)c1ccc(NC2c3ncccc3C(=O)N2Cc2ccc(F)cc2)cc1 (stereo not drawn) | -15 | -6 | ·
CSCSC1=C(C#N)C(c2ccccc2Cl)C(C(C)=O)=C(C)N1 (stereo not drawn) | 70* | -3 | 42
CCCCc1ccc(CC(=O)O)cc1 | 55* | -200 | 6
